Source: PubChem
Sa growth inh – inhibitors of Staphylococcus aureus growth at 42 °C; S. aureus RN4220 growth, OD600, 20 h; active compounds read low; relative growth, % (no concentration beside the values); 0.53% of 170,000 active;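 active = relative growth at most 50% at the other temperature and 20+ points below 30 °C, or under 10% at both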
Sa helicase inh – blocks Staphylococcus aureus DNA helicase | purified S. aureus helicase, fluorescence unwinding assay | inhibition, % (concentration not given with the values) | 0.05% of 120,000 active | AID 485395; in the data active = inhibition above about 25%, passing the limit was not always enough;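 note: 0% = mean of negative control wells and 100% = mean of positive control wells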
* hit, by the source's call; x = not tested or not shown. Compounds with a hit are over-represented: about 0.52% of the library has one in this group of screens.

SMILES	Sa growth inh	Sa helicase inh
Clc1ccc(C(Cn2ccnc2)OCc2csc3c(Cl)cccc23)c(Cl)c1 (configuration not stated)	0.9*	x
O=C(NCc1ccccc1Cl)c1ccc(Cn2cc(Cl)cn2)cc1	2.9*	5
Nc1nc2ccccc2n1Cc1ccccc1F	102	-13
CCOC(=O)c1c(-c2c(Cl)cccc2Cl)noc1C	0.5*	x
Clc1ccc(-c2nnn3c2nc(NCc2ccc4c(c2)OCO4)c2ccccc23)cc1	112	x
O=c1ccsn1Cc1ccccc1	-0.8*	26
COc1cccc(C2C(C(=O)Nc3ccc(C)cc3C)=C(C)Nc3nc4ccccc4n32)c1OC (configuration not stated)	98	x
CN(Cc1c(F)cccc1Cl)C(=O)C1=CC=CN2CCS(=O)(=O)N=C12	86	-9
CCn1c2ccccc2c2cc(C#N)ccc21	44*	25
CCOC(=O)/C(C#N)=C1\C(=O)Nc2ccccc21	104	0
O=C1CC(c2nc3ccccc3[nH]2)CN1c1cccc2ccccc12 (configuration not stated)	89	10
C[C@H](NC(=O)c1cccc(C(F)(F)F)c1)c1nc2ccccc2[nH]1	86	11
CC(N)C(=O)N1CCCCC1 (configuration not stated)	108	3
CC(C)CN(CC(C)C)S(=O)(=O)c1ccc(C(=O)O)cc1	92	2
O=C(OCc1nc2ccsc2c(=O)[nH]1)c1ccc(N2CCCC2=O)cc1	86	9
O=S(=O)(c1ccc(F)cc1)N1CCC(Oc2ccc(-n3cnnn3)cc2)CC1	77	x
CCCCN1COc2ccc3c4c(oc3c2C1)C(=O)c1ccccc1C4=O	13	51*
CCNC(=S)Nc1ccc(N2CCCCC2)cc1	97	5
CCOc1ccc(S(=O)(=O)Nc2cccc(OC)c2)c2cccnc12	81	x
CCOc1ccc(OCCCCn2ccnc2)cc1	120	4
CC(C)C(=O)/C(C#N)=N/Nc1ccc(F)cc1	8.0*	-13
CO[C@H]1/C=C/O[C@@]2(C)Oc3c(C)c(O)c4c(O)c(c5c(nc6cc(C)ccn65)c4c3C2=O)NC(=O)/C(C)=C\C=C\[C@H](C)[C@H](O)[C@@H](C)C(O)[C@@H](C)[C@H](OC(C)=O)[C@@H]1C (some centres not stated)	-0.8*	x
CC(C)(Oc1ccc(Cl)cc1)C(=O)Nc1nnc(C(F)(F)F)s1	-1.1*	32
Nc1ccccc1NCCO	88	-22
CCn1c(=O)cc(Nc2ccc(C)c(C)c2)[nH]c1=O	2.4*	-23
SMILES	Sa growth inh	Sa helicase inh
C=Cc1ccc(CN2C(=O)N(c3ccc(C)c(C)c3)S(=O)(=O)c3ccccc32)cc1	95	x
NNc1nnc(-c2ccccc2)c(-c2ccccc2)n1	31	23
COc1cc(Cl)c(C)cc1NC(=O)CSC	91	-2
CC1CC1C(=O)OCC(=O)Nc1ccc(F)cc1 (configuration not stated)	72	10
Cc1ccc(-n2nnnc2S(C)(=O)=O)c(C)c1	76	12
CC(=O)NC12CCC3CC(CC(C3)C1)C2	87	2
CCn1cc(C(=O)O)c(=O)c2cc(F)c(N3CCN(C)CC3)cc21	-0.9*	-28
Cc1noc(C)c1COc1ccc(CC(=O)N(C)Cc2ccc3c(c2)OCO3)cc1	80	17
COC(=O)CNC(c1ccccc1)c1cc(Br)ccc1NC(=O)c1ccc(Cl)cc1 (configuration not stated)	101	x
O=c1[nH]sc2ccccc12	-1.8*	22
CCn1c(SCc2cc(=O)oc3cc(O)ccc23)nc2ccccc21	93	-1
Cc1ccc(S(=O)(=O)c2nnn3c2nc(NCc2ccc(F)cc2)c2sccc23)cc1C	126	x
CC(=O)OCC1=C(C(=O)O)N2C(=O)[C@@H](NC(=O)Cc3cccs3)[C@H]2SC1	-0.7*	x
O=C(O)C(CC1COc2ccccc2O1)C(=O)O (configuration not stated)	77	-9
Nc1cc(C(F)(F)F)c[nH]c1=O	97	14
CCOC(=O)c1ccc(NC(=O)c2nc(S(=O)(=O)Cc3ccccc3)ncc2Cl)cc1	100	x
Cc1cc(NS(=O)(=O)c2ccc(N=Cc3ccccc3O)cc2)no1	33	2
O=S(=O)(Cc1ccccc1)c1nnnn1-c1ccccc1	-0.2*	5
O=C1N(c2ccccc2)c2ccccc2C1(O)C(F)(F)F (configuration not stated)	78	10
O=c1[nH]c(-c2ccccc2)cs1	90	-15
CCOC(=O)c1ccc(Nc2nc3nonc3nc2Nc2cccc(C)c2C)cc1	-1.0*	x
Cc1ccc2oc(-c3ccccc3)cc(=NCCN(C)C)c2c1	112	37
O=C(NN1CCCCC1)c1oc2ccccc2c1COc1ccccc1	66	17
CC1CN(c2nc3ccccc3nc2SCC(=O)NCc2ccccc2Cl)CC(C)O1 (configuration not stated)	107	6
